The whole screen tested about 120,000 compounds, of which about 55 (0.05%) were called active. Rule as the data show it: active = inhibition above about 25% (passing the limit was not always enough); inactive = the rest. The list comes from a sample in which actives are over-represented; it also holds similar structures and randomly drawn compounds.
system: replicative DNA helicase (DnaC/DnaB), Staphylococcus aureus; test: inhibitors of S. aureus replicative helicase, primary screen, biochemical, fluorescence unwinding readout (AID 485395);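 also: 0% = mean of negative control wells and 100% = mean of positive control wells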; settings: purified S. aureus helicase, fluorescence unwinding assay; hits give high values; concentration not given here

| SMILES | inhibition |
| --- | --- |
| COC(=O)c1c(Cn2cc(Br)ccc2=O)nc2ccccc2c1C | 0% (inactive) |
| Cc1nc(-c2cccs2)sc1C(=O)Nc1ccccc1 | -5% (inactive) |
| O=C(Nc1cccc(C(F)(F)F)c1)/C(=C\c1cccnc1)NC(=O)c1cccs1 | -22% (inactive) |
| Cc1ccc(OCCn2cc(/C=C3/C(=O)Nc4cc(Cl)ccc43)c3ccccc32)cc1C | -483% (inactive) |
| COc1ccc(-c2cc3c(n2Cc2ccc(F)cc2)CC(C)(C)CC3=O)cc1 | -11% (inactive) |
| N#Cc1ccc(NC(=O)/C=C/c2ccccc2)cc1 | 4% (inactive) |
| CC1(C)C=C(C(=O)N2CCCCC2)C(C)(C)N1 | 5% (inactive) |
| O=C(COC(=O)C12CC3CC(CC(Br)(C3)C1)C2)NC1CC1 | 8% (inactive) |
| CC(C)c1ccc(N=Cc2cccs2)cc1 | 21% (inactive) |
| COc1ccc(C(CC(=O)O)NS(=O)(=O)c2ccccc2F)cc1OC (stereo not given) | -3% (inactive) |
| O=C(NCC1CCCO1)c1ccc2c(=O)n3c(nc2c1)CCCCC3 (stereo not given) | 2% (inactive) |
| Cc1ccc(C)c(OC(=O)NC(C)(C(F)(F)F)C(F)(F)F)c1C | 1% (inactive) |
| CCc1n[nH]c(=S)n1/N=C1\C(=O)N(CC(C)C)c2ccccc21 | 1% (inactive) |
| Cc1cc(F)ccc1S(=O)(=O)Nc1ccccc1C(=O)OCC(=O)N1CCCC1=O | 4% (inactive) |
| CCOC(=O)c1sc2nc(CN3CCCCC3)nc(NC3CC3)c2c1C | 16% (inactive) |
| Cc1nc(-c2ccccc2)sc1C(=O)NCC1CCCO1 (stereo not given) | -20% (inactive) |
| Cc1ccc(-c2nc(C#N)c(NCc3ccc4c(c3)OCO4)o2)cc1 | 5% (inactive) |
| Cc1nn(C)c(Cl)c1S(N)(=O)=O | 8% (inactive) |
| Cc1cc(C)c2nc3nc(C)cc(C)c3c(N)c2c1 | 77% (active) |
| CCOc1cccc(C(=O)NN2CCOCC2)c1 | -7% (inactive) |
| CC(C)CCNS(=O)(=O)c1ccc2[nH]c3c(c2c1)CCCC3 | -2% (inactive) |
| Cc1nc(SCC(=O)N2CCCC2)c2c(=O)n(C)c(=O)n(C)c2n1 | 0% (inactive) |
| Cc1[nH]c2ccccc2c1SCCNC(=O)C(C)C | -17% (inactive) |
| CCC(=O)Nc1ccc(-c2cn3cccnc3n2)cc1 | 5% (inactive) |
| NCC1CCN(Cc2ccccc2Cl)CC1 | -10% (inactive) |
| CC1=NN(C(N)=S)C(=O)C1 | -7% (inactive) |
| Cc1cc(CNCc2nnc3ccccn23)c(C)n1-c1ccnn1C(C)C | 7% (inactive) |

| SMILES | inhibition |
| --- | --- |
| CCn1nc(C(=O)OCCCCN2C(=O)c3ccccc3C2=O)c2ccccc2c1=O | -20% (inactive) |
| O=C(CSc1ccc2nnc(-c3cccc(F)c3)n2n1)NCc1ccccc1 | -3% (inactive) |
| N#Cc1c(N)nc2c(c1N)CC(=O)N2c1ccccc1 | -11% (inactive) |
| Cc1nn(CC(=O)NCCc2ccccc2)c(=O)c2cc3occc3n12 | 8% (inactive) |
| COc1ccc(OC)c(NC(=O)CSc2nccn2-c2cccc(Cl)c2)c1 | 3% (inactive) |
| CCOC(=O)c1cnc2c(C)c(C)ccc2c1NCCCN(C)C | 65% (active) |
| NC(=O)CN1CCN(Cc2cccc3ccccc23)CC1 | 3% (inactive) |
| Nc1nnnn1/N=C/c1cccc(Br)c1 | 4% (inactive) |
| CCOC(=O)c1cnc2c(C)cc(C)cc2c1NCCN(C)C | 13% (inactive) |
| NC(=O)C1CCN(C(=O)CSCc2ccc(Br)cc2)CC1 | 5% (inactive) |
| CCSc1nsc(SCC)c1C(=O)O | -3% (inactive) |
| Cn1nc(NCc2ccc(Cl)cc2)c(=O)n(C)c1=O | -8% (inactive) |
| CCCNc1cc(C)nc2nc(-c3ccc(OC)cc3)nn12 | 12% (inactive) |
| CCc1ccccc1NC(=O)Cn1ncc2c(=O)oc3ccccc3c21 | 4% (inactive) |
| Nc1c(C(=O)Nc2ccccc2C(F)(F)F)sc2[nH]c(=O)c(C(=O)O)cc12 | 15% (inactive) |
| CC1(C)CC(NS(C)(=O)=O)CC(C)(C)N1O | 20% (inactive) |
| Cc1ccc(-n2nc(C)c(C(=O)N(Cc3ccccc3)C(C)C)c2-n2cccc2)cc1 | 22% (inactive) |
| Cc1ccc(C)c(C(C)NC(=O)Cc2c(C)noc2C)c1 (stereo not given) | -13% (inactive) |
| CC(=O)Nc1ccc(NC2SC(=O)NC2=O)cc1 (stereo not given) | 7% (inactive) |
| COc1ccccc1C/C(N)=N/OC(=O)c1ccccc1 | 6% (inactive) |
| CCCSc1nnc(Nc2ccccc2OC)s1 | -21% (inactive) |
| O=S1(=O)CCC(N=Cc2cn(-c3ccccc3)nc2-c2ccccc2)C1 (stereo not given) | 10% (inactive) |
| COC(=O)c1ccc2c(c1)C(=O)/C(=C\c1ccccc1O)O2 | 4% (inactive) |
| CCc1cccc2c(C3=Nn4cnnc4SC3c3ccccc3)c[nH]c12 (stereo not given) | 16% (inactive) |
| CCCN(CC1CC1)C(=O)CSc1nc(N)cc(N)n1 | 27% (inactive) |
| N#Cc1ccc(OCC(=O)N2CCN(c3ccc(O)cc3)CC2)cc1 | 12% (inactive) |
| CCN(Cc1ccc(Cl)s1)Cn1c(CO)nc2ccccc21 | -6% (inactive) |

| SMILES | inhibition |
| --- | --- |
| Cc1ccccc1NC(=O)CSc1nc2ccc(N)cc2s1 | -1% (inactive) |
| COCC(C)n1c(C)cc(C2=NNC(=Nc3ccc(F)cc3F)SC2)c1C (stereo not given) | 16% (inactive) |
| Cc1ccc(C(=O)COC(=O)c2cc3cc(Br)ccc3oc2=O)cc1 | -19% (inactive) |
| NNC(=O)CCCc1nc2ccccc2s1 | 4% (inactive) |
| CCN(CC)c1nc(-c2ccccc2O)nc2ccccc12 | -3% (inactive) |
| NC(=O)C1CCN(C(=O)COc2ccc(Cl)cc2Cl)CC1 | 0% (inactive) |
| COc1ccc(/C=C2\Oc3ccccc3N(CC(=O)N3CCOCC3)C2=O)cc1 | 5% (inactive) |
| c1csc(-c2csc(Cc3nc(-c4cccs4)cs3)n2)c1 | 36% (inactive) |
| CN(C)CCCNc1c(N)c(=O)oc2ccccc12 | 27% (inactive) |
| O=C(COC(=O)C1CC1)c1ccccc1Br | -9% (inactive) |
| O=C(O)c1cccc(S(=O)(=O)NCC(F)(F)F)c1 | 18% (inactive) |
| Cc1c(/C=C(\C#N)C(=O)O)cc(C#N)n1C | -11% (inactive) |
| CCN(C(=O)Cc1noc2ccccc12)c1cc(OC)ccc1OC | 9% (inactive) |
| CCCCSc1nc2ccccc2[nH]1 | -5% (inactive) |
| c1ccc(CCNCc2cn[nH]c2-c2cccs2)cc1 | -16% (inactive) |
| Nc1c(NCC(c2ccco2)N2CCCCC2)c(=O)[nH]c(=O)n1Cc1ccccc1 (stereo not given) | 9% (inactive) |
| [O-][n+]1ccccc1SC1=COCCC1 | 8% (inactive) |
| C=C(C)CNC(=S)NN | -24% (inactive) |
| COc1ccc(S(=O)(=O)NCCn2ccc3ccccc32)cc1 | -14% (inactive) |
| COC(=O)N/N=C(\C)c1ccc2c(c1)Nc1ccccc1S2 | 8% (inactive) |
| Cc1ccc2[nH]c(=O)c3cc(C(=O)N4CCCc5ccccc54)sc3c2c1 | 8% (inactive) |
| Cc1cc(C(=O)N2CCC(C)CC2)c(C)n1-c1ccc(F)cc1 | 23% (inactive) |
| N#CCCn1cc(/C=c2\sc3nc4ccccc4n3c2=O)c(-c2ccc(F)cc2)n1 | 4% (inactive) |
| COc1ccc(Cc2nn3c(C(C)(C)C)nnc3s2)cc1OC | -4% (inactive) |
| COc1ccc(NC(=O)CCCn2nnc3ccccc3c2=O)cc1 | -14% (inactive) |
| CC1(C)CC(=NNC(N)=S)CC(C)(C)N1 | 0% (inactive) |
| COCCNC(=O)Cn1cc(/C=C2\C(=O)NC(=O)N(C3CCCCC3)C2=O)c2ccccc21 | -31% (inactive) |

| SMILES | inhibition |
| --- | --- |
| CN(Cc1ccccc1)S(=O)(=O)c1ccc2c3c(cccc13)C(=O)N2 | 5% (inactive) |
| O=C1CCC(C(=O)NN2C(=O)c3cccc4cccc(c34)C2=O)=NN1 | 10% (inactive) |
| NC(=O)CCc1nc(-c2ccccc2)no1 | -4% (inactive) |
| COc1ccc(NC(=O)c2ccoc2COc2ccc(C)cc2)cc1 | 0% (inactive) |
| Nc1cc(N)cc(C(F)(F)C(F)(F)C(F)(F)F)c1 | 23% (inactive) |
| COc1ccc(Br)cc1CN(C)C(C)C(=O)N1CC(C)OC(C)C1 (stereo not given) | -12% (inactive) |
| COC(CNC(=O)C1CCC(CNS(=O)(=O)c2ccc(C)cc2)CC1)OC (stereo not given) | 9% (inactive) |
| CCOc1ccc2nc(NC(=O)c3ccccc3OC)sc2c1 | -8% (inactive) |
| O=S1(=O)CCC(n2nnnc2-c2ccc(Cl)cc2)C1 (stereo not given) | 13% (inactive) |
| CCCCNC(=O)Cn1c(-c2ccc(C)cc2)noc1=O | 10% (inactive) |
| Cc1ccc(-c2cc(C(=O)N3CCCCC3C)[nH]n2)cc1C (stereo not given) | -28% (inactive) |
| NC(=O)COC(=O)/C=C/c1ccc(S(=O)(=O)N2CCOCC2)cc1 | -10% (inactive) |
| Nc1nc(N)nc(SCC(=O)N2N=C(c3ccc4ccccc4c3)CC2c2ccccc2)n1 (stereo not given) | -3% (inactive) |
| COC(CNC(=O)c1c[nH]c2ccc(S(=O)(=O)N(C)c3ccc(C(C)C)cc3)cc2c1=O)OC | -3% (inactive) |
| O=C(N/N=C/c1ccc(F)cc1)c1n[nH]c2c1CCC2 | 15% (inactive) |
| CC(=O)N1CCc2c(sc3c2c(=O)n(Cc2ccccc2)c(=O)n3Cc2cccc(C)c2)C1 | -4% (inactive) |
| CC(=O)Nc1nonc1Nc1csc(CC#N)n1 | -1% (inactive) |
| CCN(CC)C(=O)c1ccc(CS(=O)c2cccc(Cl)c2)o1 (stereo not given) | 24% (inactive) |
| CCOc1ccc(NC(=O)Cn2c(=O)n(CC(=O)NC3CCCC3)c(=O)c3ccccc32)cc1 | -11% (inactive) |
| CCS(=O)(=O)N1CCC(C(=O)OCC(=O)c2cc(C)n(C(C)C)c2C)CC1 | -5% (inactive) |
| COc1ccc(/C=N/N2C(=O)c3ccccc3C2=O)cc1OC | -16% (inactive) |
| COC(=O)c1sc(NC(=O)Cn2cnc3sccc3c2=O)c(C(=O)OC)c1C | -7% (inactive) |
| CCOC(=O)COc1ccc2cc(-c3nc4ccccc4s3)c(=O)oc2c1 | -176% (inactive) |
| CCOC(=O)N1CCC(NC(=O)Cn2ncc3c(=O)oc4ccc(C)cc4c32)CC1 | 14% (inactive) |
